This note sets out measurements from the supplement of paper PMC10646978.

The assay has as its system RAW-Dual (murine macrophage reporter line). The assay is described as follows: viability score (confluency relative to resting cells, overnight) (fraction); higher = more viable, active = viable (0.7 or more). The conditions noted are these: modulator concentration 10 µM. A digest of the protocol: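 Two confluency masks, generated with IncuCyte software over all imaged wells, were applied to IncuCyte images of RAW-Dual macrophages. The cells, in 384-well plates, had been exposed overnight to 10 μM final compound. The viability score is confluency as a fraction of resting cells, and a compound met the cutoff only with both masks above 70% of resting cells.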
For `COC(=O)C1=CN(CC2CCCO2)C=C(C(=O)OC)C1c1cccc(Cl)c1` (configuration not stated), the viability score is 0.994 (active).
On to `O=C(NCCOc1cccc2cccnc12)c1c(F)cccc1F`, for which the viability score was 1.01 (active).
For the molecule `CCOC(=O)C(C)N(c1ccc(OC)cc1)S(C)(=O)=O` (configuration not stated), the viability score is 0.977 (active).
In the case of `CN1C(C(=O)Nc2ccccn2)=C(O)c2ccccc2S1(=O)=O`, the viability score was 1.02 (active).
`Cc1nc(Nc2ncc(C(=O)Nc3c(C)cccc3Cl)s2)cc(N2CCN(CCO)CC2)n1.Cl`: the viability score was 1 (active).
Then `O=S(=O)(Oc1cccc2ccccc12)c1ccc(F)cc1`, with 0.999 (active); and `O=S(=O)(c1cccc2ccccc12)n1cnc2ccccc21`, with 1.01 (active); and `O=C(NCC1CCCN1c1nccs1)C1CC1` (configuration not stated), with 0.99 (active).
To `O=[N+]([O-])c1cc2c(cc1C=Nc1ccc(O)cc1)OCO2` belongs 1 (active).
As to `COc1ccc(Cl)cc1C(=O)NCCc1ccc(S(=O)(=O)NC(=O)NC2CCCCC2)cc1`, the viability score is 1 (active).
To `O=C(NC(=S)NNc1ccccc1)c1cc2ccccc2oc1=O` belongs 0.999 (active); to `COC(=O)C1=C(C)N(C)C(C)=C(C(=O)OC)C1c1cccc(C(F)(F)F)c1`, 1.01 (active).
To `CN(C)CCCN1c2ccccc2CCc2ccccc21.Cl` belongs 0.883 (active).
To `O=C(Nc1nc2ccccc2n1CCN1CCOCC1)C1CCCCC1` belongs 1.02 (active); to `COc1ccc(S(=O)(=O)N(CC(=O)Nc2ccccc2F)c2ccc(C)cc2)cc1OC`, 1.01 (active); to `Cc1ccccc1C(=O)N(Cc1cccnc1)c1nc2c(F)cccc2s1`, 0.984 (active).
Consider `O=C(NN=Cc1cccc(Cl)c1Cl)c1cc(O)cc(O)c1`, for which the viability score was 1.04 (active).
